CYP2C9 inh – human CYP2C9 inhibition | actives 20% (n = 96,000) | CYP2C9 Supersomes, luciferin-H conversion, luminescence | inhibition, % at 5 µM;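 active = blocking of liver enzyme CYP2C9 beyond about 50% at 5 µM, limit read from the data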
PTK2B oligo ant – Pyk2 (human) oligomerization antagonism. Q14289. Q293 cells, Pyk2 FERM NanoBiT luminescence; hits give low values. z-score (the deposit names both 25 µM and 10 µM). actives 0.83% (n = 99,000). AID 1347419;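 active = Z-score of -3 or lower, scaled per plate to the spread of control and sample wells; inactive = z-score above -3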;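 also: negative z-score means lost luminescence so less FERM oligomerization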
CYP2C19 inhib – inhibitors of human CYP2C19; actives 21% (n = 96,000); CYP2C19 Supersomes, luciferin-H EGE luminescence, 30 min; P33261; inhibition, % at 5 µM;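 active = CYP2C19 inhibition above a set limit at 5 µM in the primary screen, cut at about 50% in these data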
Target sequence (P33261 whole entry, looked up): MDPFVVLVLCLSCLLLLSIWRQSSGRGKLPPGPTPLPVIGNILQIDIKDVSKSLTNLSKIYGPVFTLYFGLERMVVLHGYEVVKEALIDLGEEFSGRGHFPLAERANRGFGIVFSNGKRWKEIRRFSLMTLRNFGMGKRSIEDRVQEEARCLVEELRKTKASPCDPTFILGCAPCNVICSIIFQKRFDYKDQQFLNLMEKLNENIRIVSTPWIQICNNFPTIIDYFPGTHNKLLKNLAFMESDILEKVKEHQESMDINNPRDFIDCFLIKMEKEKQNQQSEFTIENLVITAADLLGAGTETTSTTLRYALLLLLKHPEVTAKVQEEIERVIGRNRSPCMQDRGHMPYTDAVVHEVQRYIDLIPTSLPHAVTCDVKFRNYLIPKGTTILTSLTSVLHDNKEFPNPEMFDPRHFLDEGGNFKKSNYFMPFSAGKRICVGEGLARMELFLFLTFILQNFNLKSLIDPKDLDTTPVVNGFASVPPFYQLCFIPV
CYP2C9 activ – increases human cytochrome P450 2C9 activity; activation factor at 5 µM; P11712; actives 1.4% (n = 96,000); AID 1024; recombinant CYP2C9, luciferin-H conversion, luminescence; hits give high values; factor 1 = untreated enzyme, 0 = blocked;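 active = activation factor of 2 or more for CYP2C9 at a 5 µM dose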
CYP2C19 act – activators of human cytochrome P450 2C19 | recombinant CYP2C19, luciferin-H EGE luminescence; hits give high values; 0 = fully inhibited enzyme, 1 = untreated enzyme | activation factor at 5 µM | 96,000 tested, under 10 active;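 active = activation factor of at least 2 at 5 µM in the primary screen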
A number is an active result; - = inactive; . = no result shown. Most compounds without a hit are left out; they make up all but 28% or so of the library.

SMILES | CYP2C9 inh | PTK2B oligo ant | CYP2C19 inhib | CYP2C9 activ | CYP2C19 act
Cc1ccc(-c2noc(CN3CCCCC3)n2)cc1 | - | - | - | - | -
CCCCn1nc2cc(C(=O)NCC34CC5CC(CC(C5)C3)C4)ccc2c1OCC | 71 | . | - | - | -
Cc1ccc(C(=O)NNC(=O)Cc2ccccc2)cc1 | - | - | - | - | -
CCOC(=O)/C(C#N)=C1/SC(CC)C(=O)N1c1ccc(C)cc1 (stereo unspecified) | 55.3 | - | 90.7 | - | -
O=C(COCC(=O)Nc1cccc(C(F)(F)F)c1)Nc1cccc(C(F)(F)F)c1 | - | - | 84 | - | -
CCOC(=O)c1oc2cc(O)ccc2c(=O)c1-c1ccc(OC)cc1 | - | - | - | - | -
Cc1cc(NC(=O)c2cn(C3CCCCC3)c(=O)c3c2c2ccccc2n3C)no1 | 84.4 | . | 59.6 | - | -
N#CC(c1ccc(O)cc1)N1CCCCC1 (stereo unspecified) | - | - | - | - | -
CCN(CC)C(=O)CSc1nc2sc3c(c2c(=O)n1-c1ccc(C)cc1)CC(C)(C)SC3 | 95.8 | - | 51.7 | - | -
CC1N(O)C(C)(C)C(c2ccccc2)=[N+]1[O-] (stereo unspecified) | . | - | . | . | .
CCOC(=O)C1CCN(C(C(=O)NC2CCCC2)c2ccc(C)cc2)CC1 (stereo unspecified) | - | . | - | - | -
O=S(=O)(NCC(c1cccnc1)N1CCN(c2ccccc2)CC1)c1cc(F)ccc1F (stereo unspecified) | - | - | - | - | -
CC(C)c1ccccc1NC(=S)NN(Cc1ccccc1)c1ccccc1 | - | - | 62.5 | - | -
CN1CCC(OC(=O)c2ccc(Br)cc2)CC1 | . | - | . | . | .
N/C(=N\OC(=O)c1ccc(Br)cc1)c1ccccc1 | - | - | - | - | -
O=C(Nc1ccccc1Cl)c1ccccc1Oc1ccc(C(F)(F)F)cc1[N+](=O)[O-] | 88 | - | 73 | - | -
O=C(COc1cccc2ccccc12)NNC(=O)c1cccs1 | - | - | - | 2.9 | -
Cc1cc(C)c(S(=O)(=O)Nc2ccc(OCC(=O)O)cc2)c(C)c1 | - | . | - | - | -
Cc1ccc(NC(=O)c2cc3nc(C)cc(C)n3n2)cc1 | - | - | - | - | -
Clc1ccc(CNc2nnnn2-c2ccccc2)c(Cl)c1 | 53 | - | 98 | - | -
COC(=O)c1cnn(-c2cc(Oc3cccc(C)c3)ncn2)c1N | 69.9 | - | - | - | -
Cc1ccc(Cn2c3ccccc3c3cn[nH]c(=O)c32)cc1 | - | . | - | - | -
COc1ccc(NC(=O)c2cc(CN3C(=O)c4ccccc4C3=O)ccc2OC)cn1 | 78 | - | - | - | -
Cc1ccc2cc3cc(C(=O)N4CCN(C(=O)c5ccco5)CC4)sc3nc2c1 | - | - | 63.6 | - | -
Cc1csc(Sc2nc3c(c(=O)[nH]c(=O)n3C)n2CCCc2ccccc2)n1 | - | - | - | - | -
SMILES | CYP2C9 inh | PTK2B oligo ant | CYP2C19 inhib | CYP2C9 activ | CYP2C19 act
CC(=O)NC1(c2ccccc2)CCN(Cc2nnnn2C(C)(C)C)CC1 | - | - | 66.9 | - | -
COc1cc2c(cc1NC(=O)CSc1nnc(Cc3cccs3)n1Cc1ccco1)oc1ccccc12 | 84 | - | 58 | - | -
CCCC(C)C(=O)Nc1nc(C)c(-c2csc(Nc3ccc(Cl)cc3)n2)s1 (stereo unspecified) | 55 | . | - | - | -
CCc1ccc(CN2CCN(C(=O)c3cccc(OC)c3OC)CC2)cc1 | . | - | . | . | .
Nc1cc(N)nc(SCC(=O)Nc2ccc3c(c2)OCCCO3)n1 | - | - | - | - | -
COc1ccc(CC(=O)n2c(CC#N)nc3ccccc32)cc1OC | - | - | - | - | -
O=c1c2c(n3nnnc3n1Cc1ccccc1)-c1ccccc1CC21CCCC1 | 72 | - | - | - | -
CCn1cc(C(=O)NCCCN2CC(C)CC(C)C2)c2cc(OC)c(OC)cc2c1=O (stereo unspecified) | - | - | - | - | -
N#CC1C(=O)NC(N2CCN(c3ccccc3)CC2)=NC12CCCCC2 (stereo unspecified) | - | - | - | - | -
O=C(c1ccco1)N1CCN(Cc2nnnn2CCc2ccccc2)CC1 | - | - | - | - | -
CCOc1cc(CNCCc2ccc(S(N)(=O)=O)cc2)ccc1OCc1ccc(Cl)cc1 | - | - | 53.5 | - | -
CCOC(=O)c1cccc(NC(=O)CCn2cccc2)c1 | - | - | - | - | -
CC(C)CCNc1nc2c(c(=O)n(Cc3cccc(F)c3)c(=O)n2C)n1C | 84.7 | - | 88.0 | - | -
CN1CCN(C/C(=C2/N=C(c3ccccc3)OC2=O)N(C)C)CC1 | - | - | - | - | -
O=C(N/N=C/c1cccc(Oc2ccc([N+](=O)[O-])cc2[N+](=O)[O-])c1)c1cncc(Br)c1 | . | - | . | . | .
CCCCn1nnnc1NCc1ccc(N(CC)CC)cc1 | - | - | 74 | - | -
COc1ccccc1/C=C/CN1CC(C)OC(C)C1 (stereo unspecified) | - | - | - | - | -
Cn1c(=O)cc(SCC(=O)N2CCN(Cc3ccc4c(c3)OCO4)CC2)c2ccccc21 | 52 | - | - | - | -
CC(C)CNC(=O)c1ccccc1NC(=O)CSCc1ccccc1 | - | - | - | - | -
O=C(C1CCC1)N(CCc1ccccc1)Cc1nc2ccccc2c(=O)[nH]1 | 85.1 | - | 64.4 | - | -
Cc1cc2nsnc2c(S(=O)(=O)NCC(=O)O)c1C | - | - | - | - | -
CCOCCn1c(SCc2ccc(F)cc2)nc2c1c(=O)[nH]c(=O)n2C | - | . | - | - | -
CC1(C)NC(=O)N(CC(O)Cn2nnc3ccccc32)C1=O (stereo unspecified) | - | - | 69 | - | -
COc1ccc(-c2noc(CCC(=O)N3CCC(C)CC3)n2)cc1 | - | - | - | - | -
Cc1sc2nc(-c3cccnc3)nc(Cl)c2c1-c1ccccc1 | . | - | . | . | .
SMILES | CYP2C9 inh | PTK2B oligo ant | CYP2C19 inhib | CYP2C9 activ | CYP2C19 act
COc1ccc(OCCNC(=O)C(c2ccccc2)c2ccccc2)cc1 | - | - | - | - | -
Cc1ccc(C)c(N2CCN(C(=O)CCCOc3cc(=O)n(C)c4ccccc34)CC2)c1 | 90 | - | 94 | - | -
O=C1CC(c2ccccc2)CC(O)=C1C=NC1CCCC1 (stereo unspecified) | - | - | 79 | - | -
O=C1C2CCCN2C(c2ccccc2)N1c1nccs1 (stereo unspecified) | - | - | - | - | -
O=C(NCCO)c1ccc(-c2nnc(N3CCOCC3)c3ccccc23)cc1 | - | - | - | - | -
O=C1CCCCCCC1Sc1ccccc1[N+](=O)[O-] (stereo unspecified) | - | - | 50 | - | -
c1ccc2c(-c3nnc(SCc4cn5ccccc5n4)o3)c[nH]c2c1 | 60.7 | - | 66.7 | - | -
C#CCSc1nnc(-c2ccc(OC)cc2)o1 | - | - | - | - | -
O=C1C2C(C(=O)N1c1ccncc1)C1C=CC2C12CC2 (stereo unspecified) | 75 | - | 92 | - | -
Cc1ccc(-n2nnnc2-c2cnn(-c3cccc(F)c3)c2C(F)(F)F)cc1 | . | - | . | . | .
O=C(CSc1nc2ccccc2[nH]1)c1ccco1 | - | - | 65.3 | - | -

From PubChem BioAssay
